Bioassay records: PubChem, National Center for Advancing Translational Sciences (NCATS)
G9a block = qHTS Assay for Inhibitors of Histone Lysine Methyltransferase G9a; AID 504332, 2011; Potency, µM (series often up to 102 µM), for the others: at the top dose activity, negative = inhibition, most hits filed as inhibitors; 350,000 tested, 8.8% active; G9a H3K9 monomethylation, AlphaScreen, 2 h; Histone-lysine N-methyltransferase EHMT2 (Homo sapiens), Q96KQ7; also: potency is read from the fitted curve at half-maximal effect; % is scaled to controls: 0 for no effect and ±100 for the full control effect; nearly all actives have a fitted effect of over 75% in size
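Readings reflect AlphaScreen signal from monomethyl-H3K9 antibody detection. HMT at 20 nM; substrate b-H3K9 500 nM; cofactor SAM 20 uM; 2 h RT reaction; compounds tested as titrations in qHTS with 15 min preincubation.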
HP1b binding inh = HTS for Inhibitors of HP1-beta Chromodomain Interactions with Methylated Histone Tails; Chromobox protein homolog 1 (Homo sapiens), P83916; AlphaScreen HP1-beta / biotin-H3K9me3 peptide binding; Potency, µM (series often up to 114 µM), for the others: at the top dose activity change, negative = inhibition, hits mostly inhibitors; 390,000 tested, 0.56% active; AID 540317, 2011; also: potency is read from the fitted curve at half-maximal effect; nearly all actives have a fitted effect of over 70% in size
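Compound inhibition of the preformed complex between 50 nM HP1-beta and 50 nM biotinylated H3K9me3 peptide was read by AlphaScreen. Buffer was PBS pH 7.4 with 0.01% Tween-20. Incubations ran 30 min at room temperature, with 10 ug/mL donor/acceptor beads.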
JMJD2A Tudor = qHTS Assay for Inhibitors of JMJD2A-Tudor Domain; Lysine-specific demethylase 4A (Homo sapiens), O75164; AlphaScreen JMJD2A-Tudor / H3K4me3 peptide binding; Potency, µM (series often up to 114 µM), without a hit: at the highest dose activity change, negative = inhibition, hits mostly inhibitors; 390,000 tested, 4.4% active; AID 504339, 2011; also: potency is read from the fitted curve at half-maximal effect; % is scaled to controls: 0 for no effect and ±100 for the full control effect; nearly all actives have a fitted effect of over 50% in size
Target sequence (O75164 whole entry, looked up, the tested form may be a part): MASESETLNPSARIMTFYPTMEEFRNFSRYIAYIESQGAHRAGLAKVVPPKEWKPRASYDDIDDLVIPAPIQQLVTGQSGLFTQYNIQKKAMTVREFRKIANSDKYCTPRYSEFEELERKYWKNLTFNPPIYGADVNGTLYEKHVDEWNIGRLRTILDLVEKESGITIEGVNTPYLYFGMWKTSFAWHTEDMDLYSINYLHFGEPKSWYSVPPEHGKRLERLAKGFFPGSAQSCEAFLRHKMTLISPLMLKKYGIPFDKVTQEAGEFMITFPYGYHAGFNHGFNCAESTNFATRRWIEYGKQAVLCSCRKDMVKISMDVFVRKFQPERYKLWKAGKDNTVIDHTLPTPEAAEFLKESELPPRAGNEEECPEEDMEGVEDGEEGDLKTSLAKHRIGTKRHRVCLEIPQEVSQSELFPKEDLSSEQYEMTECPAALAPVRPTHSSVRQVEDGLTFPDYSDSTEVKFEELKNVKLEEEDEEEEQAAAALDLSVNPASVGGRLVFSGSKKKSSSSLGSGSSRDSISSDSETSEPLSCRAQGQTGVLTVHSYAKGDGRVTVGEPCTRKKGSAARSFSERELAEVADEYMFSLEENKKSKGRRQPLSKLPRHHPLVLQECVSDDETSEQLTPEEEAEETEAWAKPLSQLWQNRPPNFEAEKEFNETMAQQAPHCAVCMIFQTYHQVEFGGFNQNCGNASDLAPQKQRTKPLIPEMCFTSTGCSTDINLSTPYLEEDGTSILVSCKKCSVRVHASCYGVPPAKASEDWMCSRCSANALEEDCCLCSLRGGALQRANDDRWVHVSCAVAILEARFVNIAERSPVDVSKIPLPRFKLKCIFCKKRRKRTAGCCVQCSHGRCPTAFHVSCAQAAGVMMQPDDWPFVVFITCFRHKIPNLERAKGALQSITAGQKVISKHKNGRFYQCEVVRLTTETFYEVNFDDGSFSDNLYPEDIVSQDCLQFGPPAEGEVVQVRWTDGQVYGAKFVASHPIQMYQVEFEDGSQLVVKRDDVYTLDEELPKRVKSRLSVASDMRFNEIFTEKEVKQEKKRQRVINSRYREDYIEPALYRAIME
CtBP-E1A inh = qHTS Assay for Inhibitors of the CtBP/E1A Interaction; AlphaScreen GST-E1A/His-CtBP binding, 1536-well; stronger effect = lower value; 340,000 tested, 0.49% active; activity change, % (no concentration beside the values); CtBP / adenovirus E1A interaction (AlphaScreen); in the data active = activity change below about -65%; inconclusive = mostly about -30% to -63%; also: % is scaled to controls: 0 for no effect and ±100 for the full control effect
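In 5 uL wells, 23 nL compound meets equimolar GST-E1A and His-CtBP (5X stock 125 nM each) for 2 h, 37 °C. Beads (5X, 50 ug/mL) then 1 h, 37 °C, dark.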
Six1-Eya2 inh = qHTS Assay for Inhibitors of the Six1/Eya2 Interaction; Homeobox protein SIX1 (Homo sapiens) + Protein phosphatase EYA2 (Homo sapiens), …; AlphaScreen GST-Six1/His-Eya2 binding, biochemical; stronger effect = lower value; activity change, % (concentration not given with the values); 360,000 tested, 0.56% active; in the data active = activity change below about -65%; inconclusive = mostly about -30% to -63%; also: % is scaled to controls: 0 for no effect and ±100 for the full control effect
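GST-Six1 + His-Eya2 (5X stock: 250/500 nM); Tris pH 8.0, 300 mM NaCl, 0.05% BSA, 0.02% Tween 20; GSH donor/Ni acceptor beads; 1 h 37 °C dark; AlphaScreen readout.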
BAZ2B inh = qHTS Assay for Inhibitors of BAZ2B | AlphaScreen BAZ2B-H3K14Ac peptide displacement | Potency, µM (doses to about 114 µM), inactives show at the top dose activity change, negative = inhibition, actives largely listed as inhibitors | 360,000 tested, 4.4% active; also: potency is read from the fitted curve at half-maximal effect; % is scaled to controls: 0 for no effect and ±100 for the full control effect; nearly all actives have a fitted effect of over 60% in size
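Protein-peptide AlphaScreen: BAZ2B 50 nM, b-H3K14Ac 50 nM, 1x PBS pH 7.4 + 0.01% Tween-20. Preincubation 30 min RT; cpd 30 min RT (top 110 uM); beads 20 min RT, light-protected.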
The depositor's hits bear a star; ? = inconclusive; / = not tested or not shown; [ ] = dose if it differs, or a comment. Compounds with a hit are over-represented: about 10% of the library has one in this group of screens. Unless noted, calls follow the shape of the dose curve; as a rule, active = well fitted inhibition curve with a large enough effect; inconclusive = small, poorly fitted or top-dose-only effect; inactive = no such curve, though single readings can be large or run the other way.

SMILES	G9a block	HP1b binding inh	JMJD2A Tudor	CtBP-E1A inh	Six1-Eya2 inh	BAZ2B inh
CCN(CC)c1ccc(CNC(=O)C/C(C)=N/NC(=O)COc2ccc(C)cc2Br)cc1	?	?	?	-22.2	-16.6	44.7µM*
O=C(c1ccco1)N1CCN(C2CC(=O)N(c3ccccc3)C2=O)CC1 (centres undefined)	?	42.9%	-3.6%	-6.0	1.5	-34.5%
Cc1ccc(S(=O)(=O)c2nc(S(C)(=O)=O)sc2N2CCC3(CC2)OCCO3)cc1	36.4%	34.6%	-8.3%	1.5	12.4	-17.4%
CC(=O)c1ccc(N2CCN(c3ccc(S(=O)(=O)NCCN(C)C)cc3[N+](=O)[O-])CC2)cc1	/	31.7%	-7.0%	7.1	0.7	?
CCN1CCN(c2c(/C=C3\SC(=S)N(Cc4ccco4)C3=O)c(C)c(C#N)c(=O)n2C)CC1	22.4µM*	-3.6%	?	-4.0	-6.9	-26.3%
Cc1ccc(-c2ccc(C(=O)NCc3ccc(Cl)cc3)o2)c2ccccc12	14.1µM*	-23.0%	?	-0.3	-2.8	?
CN1CCC(=NNC(=O)C(=O)NC2CCCC2)CC1	-4.8%	4.9%	39.8µM*	-0.8	2.8	?
CCOC(=O)c1sc(NC(=O)CSc2nnc(Cc3ccccc3)o2)c(C#N)c1C	?	?	56.2µM*	5.4	-4.4	?
O=[N+]([O-])c1ccc(-c2cnc(SC(c3ccccc3)c3ccccc3)[nH]2)cc1	12.6µM*	?	?	-19.7	-29.5	39.8µM*
O=C(Cn1nc2ccccc2n1)N/N=C/c1cc(Cl)cc([N+](=O)[O-])c1O	39.8µM*	-18.8%	50.1µM*	?	?	20µM*
CN1CCN(C(=S)NC(=O)c2ccc(S(=O)(=O)N3CCOCC3)cc2)CC1	?	-17.7%	44.7µM*	/	-7.0	?
Oc1ccc(/C=N/n2c(-c3ccco3)csc2=Nc2cccnc2)c(O)c1	?	-6.8%	-27.4%	-92.8*	-92.5*	?
CCOc1ccc(CCNC(=O)Cn2ncc3c(=O)oc4ccc(C)cc4c32)cc1	6.0%[59 µM]	23.1%	-15.6%	/	/	-8.9%
COCCCN(C(=O)c1cc(C)oc1C)c1c(N)n(CC(C)C)c(=O)[nH]c1=O	-3.5%[2.33 µM]	33.2%	?	-2.9	-0.2	4.0%
COc1ccc(N2CCN(CCCNC(=O)C(=O)c3c[nH]c4ccccc34)CC2)cc1	39.8µM*	50.1µM*	28.2µM*	-26.7	?	14.1µM*
COc1ccc(N=C2SCC(=O)N2C)cc1	/	/	/	-0.1	5.0	/
C1=CC2c3ccccc3NC(c3ccncc3)C2C1 (centres undefined)	1.58µM*	?	44.7µM*	?	-15.9	?
O=C(NC(Cc1cc(=O)[nH]c2ccccc12)C(=O)O)c1ccc(Cl)cc1 (centres undefined)	-29.3%[2.33 µM]	/	/	/	/	/
CC(=O)Nc1ccc(S(=O)(=O)N2CCN(CC3CC4C=CC3C4)CC2)cc1 (centres undefined)	28.2µM*	?	6.31µM*	/	4.9	35.5µM*
COc1cccc(NC(=O)[C@@H]2CCC(=O)N2C2OC(=O)c3ccccc32)c1 (some centres undefined)	/	44.3%	-4.1%	-2.0	5.4	10.9%
Cc1ccc(C)c(C(Nc2ccccc2)c2ccc3ccc(C)nc3c2O)c1 (centres undefined)	/	/	/	-2.1	-5.5	/
O=C(CSc1ncccn1)N1CCCCCC1	/	41.9%	0.0%	5.4	4.7	/
O=C(CSc1ncn[nH]1)Nc1ccc(Cl)c(Cl)c1	44.7µM*	58.9%	-4.6%[11.4 µM]	8.7	-3.1	-2.0%
COc1cccc(C(=O)/C=C/Nc2cccc(O)c2)c1	14.1µM*	10.3%	-31.7%	-0.7	-7.1	-33.4%
COc1ccc(C=CC(=O)c2cc(O)ccc2O)cc1	/	?	39.8µM*	1.7	-3.5	/
SMILES	G9a block	HP1b binding inh	JMJD2A Tudor	CtBP-E1A inh	Six1-Eya2 inh	BAZ2B inh
O=C(NN=Cc1cc([N+](=O)[O-])ccc1O)c1cccc2ccccc12	/	26.8%	-16.0%	-3.4	-91.6*	/
S=C(NCCN1CCOCC1)Nc1ccc(-c2nc3ccccc3[nH]2)cc1	44.7µM*	7.8%	-18.1%	-1.1	-11.9	-25.6%
COC(=O)c1ccccc1NC(=O)c1ccc(CN2CC(=O)N3CCCCC3C2=O)cc1 (centres undefined)	-4.6%[59 µM]	25.6%	-12.9%	/	/	0.6%
COc1cc(Nc2ncc3c(n2)CCN(Cc2cc(F)cc(F)c2)C3)cc(OC)c1	-28.3%[59 µM]	7.8%	-22.2%	/	/	?
Cc1sc2ccccc2[n+]1CC(=O)c1ccccc1	10µM*	-7.0%	?	/	-1.4	?
Cc1[nH]nc(Sc2ccccn2)c1[N+](=O)[O-]	-2.6%	39.1%	-1.7%	9.8	1.5	10.8%
COc1ccc(C(=O)/C=C/c2ccc(O)cc2)cc1	-9.2%[59 µM]	8.7%	-31.3%	4.0	4.5	-25.6%
CCCc1nnc(NC(=O)CSc2ncn[nH]2)s1	35.5µM*	21.1%	-15.1%	7.5	12.0	-38.9%
COC[C@H]1CCCN1[C@@H]1CS(=O)(=O)N[C@H]1COCc1ccccc1	/	/	/	-6.6	6.9	/
COc1cc(OC)c(OC)cc1CN1CCc2nc(N3CCN(c4ncccn4)CC3)ncc2C1	-5.8%[12.7 µM]	0.0%	?	/	/	?
CC1=C(c2ccc(C)cc2)S(=O)(=O)NC1=NCCCN1CCN(c2ccc(F)cc2)CC1	?	49.8%	-7.9%	/	/	-15.2%
c1ccc(C2c3c(ccc4ccccc34)Oc3ncn4nc(-c5ccco5)nc4c32)cc1 (centres undefined)	?	29.6%	-6.7%	-1.7	-1.7	-38.9%
Cc1cc(Cl)ccc1NC(=O)CCCn1nc(C)c2c(C)n(-c3ccccc3)nc2c1=O	1.1%[59 µM]	42.7%	-0.7%	/	/	-16.1%
Cc1ccccc1-c1nc(CS(=O)(=O)CC(=O)Nc2cccc(C(F)(F)F)c2)c(C)o1	-2.0%[59 µM]	15.0%	-24.2%	/	/	-8.5%
CCc1ccc(Cn2nnc3c(=O)[nH]c(C4CCCN(C(=O)c5cccc(Cl)c5)C4)nc32)cc1 (centres undefined)	-34.1%[59 µM]	16.3%	?	/	/	-16.7%
